Compound activity as filed in PubChem.
Hits are enriched below; roughly 2.8% of the tested compounds scored in any of these assays.
pPAFAH FP inh: pPAFAH (human) enzyme inhibition; Q13093; inhibition, % at 3.39 µM; recombinant pPAFAH, FP-rhodamine probe fluorescence polarization; 330,000 compounds, 1.5% hits;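 active = inhibition above the mean inhibition across the screen plus 3 SD, cut at about 25% in these data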;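 note: inhibitors block binding of the rhodamine activity-based probe so polarization drops; 0% = enzyme with DMSO and 100% = wells lacking pPAFAH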
PME-1 inh: blocks human protein phosphatase methylesterase 1. Q9Y570. recombinant PME-1, FP-Rh probe fluorescence polarization. inhibition, % at 5.9 µM. 320,000 compounds, 0.53% hits. AID 2130;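 active = inhibition above the campaign mean of all compounds plus 3 SD, cut at about 26% in these data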;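 note: competitive labeling of PME-1 active site by serine hydrolase directed probe; 0% = PME-1 with DMSO and 100% = wells lacking PME-1 enzyme; inhibitors block probe labeling so polarization falls and inhibition rises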
PAFAH1B2 inh: PAFAH1B2 (human) inhibition; P68402; recombinant PAFAH1B2, FP-rhodamine activity probe, fluorescence polarization; inhibition, % at 3.39 µM; AID 492953; 340,000 compounds, 1.2% hits;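 active = inhibition above the mean of all tested compounds plus 3 SD, cut at about 24% in these data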;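 note: 0% = enzyme with DMSO and 100% = wells lacking PAFAH1B2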
Target sequence (P68402 whole entry, looked up): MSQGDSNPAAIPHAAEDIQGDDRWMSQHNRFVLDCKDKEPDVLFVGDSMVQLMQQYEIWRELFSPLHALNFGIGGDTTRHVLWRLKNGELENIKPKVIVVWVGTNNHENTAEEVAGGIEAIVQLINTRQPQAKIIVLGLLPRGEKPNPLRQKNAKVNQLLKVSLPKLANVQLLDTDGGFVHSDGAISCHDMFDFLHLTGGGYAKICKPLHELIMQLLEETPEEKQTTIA
Fam108B inh: Fam108B inhibition, counter-screen for RBBP9 inhibitors | inhibition, % at 9.51 µM | recombinant Fam108B, FP-Rh probe fluorescence polarization | AID 1947 | 300,000 compounds, 0.33% hits;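 active = inhibition above the screen mean inhibition plus 3 SD, computed separately per campaign, cut at about 18% in these data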;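 note: inhibitors lower polarization as less probe binds the enzyme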
PAFAH2 FP inh: PAFAH2 (human) inhibition. inhibition, % at 3.39 µM. 340,000 compounds, 0.99% hits. recombinant PAFAH2, FP-rhodamine activity probe, fluorescence polarization;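 active = inhibition above the mean over all tested compounds plus 3 SD, cut at about 30% in these data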;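 note: inhibitors block probe labeling of enzyme so polarization drops; 0% = enzyme with DMSO and 100% = wells lacking PAFAH2 protein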
PAFAH1B3 FP inh: PAFAH1B3 (human) inhibition | Q15102 | recombinant PAFAH1B3, FP-rhodamine probe, fluorescence polarization | inhibition, % at 3.39 µM | 340,000 compounds, 0.28% hits | AID 492972;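 active = inhibition above the screen-wide average of all tested compounds plus 3 SD, cut at about 25% in these data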;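 note: 0% = enzyme with DMSO only and 100% = wells lacking PAFAH1B3 protein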
Target sequence (Q15102 whole entry, looked up): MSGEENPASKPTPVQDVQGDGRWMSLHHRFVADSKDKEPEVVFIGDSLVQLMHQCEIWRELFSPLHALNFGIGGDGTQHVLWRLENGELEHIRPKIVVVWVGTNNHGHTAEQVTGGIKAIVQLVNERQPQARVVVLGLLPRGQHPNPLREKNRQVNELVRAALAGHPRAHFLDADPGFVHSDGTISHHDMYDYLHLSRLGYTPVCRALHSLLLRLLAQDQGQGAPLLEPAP
pPAFAH confirm: confirmation of human plasma PAF acetylhydrolase (pPAFAH) inhibitors; inhibition, % at 3.39 µM; shares compounds with pPAFAH FP inh; recombinant pPAFAH, FP-Rh probe fluorescence polarization; AID 463230; 2,300 compounds, 72% hits;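 active = mean inhibition of the triplicate above the hit cutoff set for the earlier primary screen, cut at about 25% in these data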;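 note: 0% = enzyme with DMSO and 100% = wells lacking pPAFAH enzyme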
An asterisk follows results filed as active.

What do the screens show for `O=C(C[C@H]1C/C=C\CC[C@H](Cc2ccc(F)cc2)C(=O)O[C@H](c2ccccc2)CNC1=O)N[C@H](CO)Cc1ccccc1`?
pPAFAH FP inh: 55*; PAFAH1B2 inh: 4; PAFAH2 FP inh: 6; PAFAH1B3 FP inh: 13; pPAFAH confirm: -3

Results for COc1ccccc1OCC(=O)Nc1sc2c(c1C(N)=O)CCC2 ?
pPAFAH FP inh: 10; PAFAH1B2 inh: -2; PAFAH2 FP inh: 5; PAFAH1B3 FP inh: 2

How did C1=C(c2ccco2)N2CCN=C2S1 do in these assays?
pPAFAH FP inh: 2; PME-1 inh: -2; PAFAH1B2 inh: 2; Fam108B inh: -3; PAFAH2 FP inh: -31; PAFAH1B3 FP inh: 12

What do the screens show for `Cc1ccc(C(=O)OCC(=O)NCc2ccc3c(c2)OCO3)cc1S(=O)(=O)N1CCOCC1`?
pPAFAH FP inh: 14; PAFAH1B2 inh: 3; PAFAH2 FP inh: 10; PAFAH1B3 FP inh: 7

Results for COc1cc(-c2nnc(SCc3cc(=O)oc4cc(O)c(O)cc34)o2)cc(OC)c1OC ?
pPAFAH FP inh: 59*; PME-1 inh: -12; PAFAH1B2 inh: 4; Fam108B inh: 6; PAFAH2 FP inh: 42*; PAFAH1B3 FP inh: 28*; pPAFAH confirm: 75*

How did CCN1CCC(N2CCN(c3ccccc3OC)CC2)CC1 do in these assays?
pPAFAH FP inh: 4; PME-1 inh: -2; PAFAH1B2 inh: 7; Fam108B inh: -4; PAFAH2 FP inh: 5; PAFAH1B3 FP inh: 10

What do the screens show for `COc1ccc(C(=O)Nc2cccc([N+](=O)[O-])c2)cc1Br`?
pPAFAH FP inh: 7; PME-1 inh: -4; PAFAH1B2 inh: -8; Fam108B inh: -4; PAFAH2 FP inh: 3; PAFAH1B3 FP inh: 8

What do the screens show for `O=C1c2ccccc2C(=O)c2cc(S(=O)(=O)Nc3ccccc3)ccc21`?
pPAFAH FP inh: 37*; PME-1 inh: 24; PAFAH1B2 inh: 6; Fam108B inh: 5; PAFAH2 FP inh: 18; PAFAH1B3 FP inh: 11; pPAFAH confirm: 34*

How did N#CCC(=O)Nc1ccc(C(=O)OCC(=O)c2ccc3c(c2)OCO3)cc1 do in these assays?
pPAFAH FP inh: 19; PME-1 inh: 6; PAFAH1B2 inh: -5; Fam108B inh: -1; PAFAH2 FP inh: 6; PAFAH1B3 FP inh: 1

What do the screens show for `Cc1ccc(NC2=C/C(=N/S(=O)(=O)c3cccs3)c3ccccc3C2=O)cc1`?
pPAFAH FP inh: 53*; PME-1 inh: 4; PAFAH1B2 inh: 1; Fam108B inh: 8; PAFAH2 FP inh: 4; PAFAH1B3 FP inh: 45*; pPAFAH confirm: 65*

Results for COc1cccc(C(=O)O/N=C(\N)c2ccccn2)c1 ?
pPAFAH FP inh: 2; PME-1 inh: -3; PAFAH1B2 inh: -1; Fam108B inh: -1; PAFAH2 FP inh: 2; PAFAH1B3 FP inh: 1

Results for COC(=O)c1sccc1NC(=O)CSc1ccccc1N ?
pPAFAH FP inh: -3; PME-1 inh: 3; PAFAH1B2 inh: 6; Fam108B inh: 2; PAFAH2 FP inh: 2; PAFAH1B3 FP inh: 6

How did C=CC[C@@H](Cc1ccc(F)cc1)C(=O)OC[C@@H]1CCCN1C(=O)[C@H](CC=C)CC(=O)N(CCO)Cc1ccccc1 do in these assays?
pPAFAH FP inh: 6; PAFAH1B2 inh: 3; PAFAH2 FP inh: 0; PAFAH1B3 FP inh: 11

Results for O=c1c(-c2ccc([N+](=O)[O-])cc2)coc2c(O)c(O)ccc12 ?
pPAFAH FP inh: 54*; PME-1 inh: -7; PAFAH1B2 inh: 9; Fam108B inh: 1; PAFAH2 FP inh: 24; PAFAH1B3 FP inh: 17; pPAFAH confirm: 78*

What do the screens show for `CCSc1ccc2c(c1)N(CCCN1CCN(C)CC1)c1ccccc1S2`?
pPAFAH FP inh: 37*; PME-1 inh: 1; PAFAH1B2 inh: 0; Fam108B inh: -1; PAFAH2 FP inh: 21; PAFAH1B3 FP inh: 15; pPAFAH confirm: 42*

Results for Cc1ccc(/C=C2/SC(=S)N(C3CCCCC3)C2=O)o1 ?
pPAFAH FP inh: 37*; PME-1 inh: -11; PAFAH1B2 inh: -1; Fam108B inh: 6; PAFAH2 FP inh: 11; PAFAH1B3 FP inh: -3; pPAFAH confirm: 11

Results for Cc1ccc([N+](=O)[O-])cc1-c1[nH]c(-c2ccc(O)c(O)c2)nc1-c1ccccc1 ?
pPAFAH FP inh: 65*; PME-1 inh: 18; PAFAH1B2 inh: 3; Fam108B inh: 17; PAFAH2 FP inh: -2; PAFAH1B3 FP inh: 19; pPAFAH confirm: 83*

What do the screens show for `CCOC(=O)C1=C(C)Nc2ccccc2N/C1=N\S(=O)(=O)c1ccc(Cl)cc1`?
pPAFAH FP inh: 5; PME-1 inh: 2; PAFAH1B2 inh: 9; PAFAH2 FP inh: 6; PAFAH1B3 FP inh: -2

Results for CCOc1ccccc1CNC(=O)C(C)n1nc(C)c2c(C)n(-c3ccccc3)nc2c1=O (centres undefined) ?
pPAFAH FP inh: 58*; PME-1 inh: 8; PAFAH1B2 inh: 1; Fam108B inh: -1; PAFAH2 FP inh: -1; PAFAH1B3 FP inh: 3; pPAFAH confirm: 0

Results for C[C@H](NC(=O)N1CCn2c1nc1ccccc12)C(=O)NCCc1ccccc1 ?
pPAFAH FP inh: 0; PME-1 inh: -4; PAFAH1B2 inh: 1; Fam108B inh: 0; PAFAH2 FP inh: -1; PAFAH1B3 FP inh: 2

What do the screens show for `Cc1oc2c(cc(NS(=O)(=O)c3ccc(F)cc3)c3ccccc32)c1C(=O)O`?
pPAFAH FP inh: 20; PME-1 inh: 10; PAFAH1B2 inh: 3; Fam108B inh: 5; PAFAH2 FP inh: 6; PAFAH1B3 FP inh: 3

How did CN(CC(=O)Nc1ccc(C(N)=O)cc1)CC(=O)Nc1ccccc1Br do in these assays?
pPAFAH FP inh: 59*; PME-1 inh: -1; PAFAH1B2 inh: -2; Fam108B inh: -3; PAFAH2 FP inh: -8; PAFAH1B3 FP inh: 7; pPAFAH confirm: 4

What do the screens show for `Cc1ccc(N2C(=O)c3ccccc3C2C(=O)c2ccc(O)cc2O)cc1` (centres undefined)?
pPAFAH FP inh: 47*; PME-1 inh: -1; PAFAH1B2 inh: 0; Fam108B inh: 3; PAFAH2 FP inh: 9; PAFAH1B3 FP inh: 9; pPAFAH confirm: 5

Results for N#CC1=C2N=C(N)c3ccccc3N2C2=C(C(=O)CCC2)C1c1ccc(Cl)cc1 (centres undefined) ?
pPAFAH FP inh: 10; PME-1 inh: 17; PAFAH1B2 inh: 2; Fam108B inh: 4; PAFAH2 FP inh: 17; PAFAH1B3 FP inh: -3

Results for COc1ccc(S(=O)(=O)c2c(N)n(Cc3ccco3)c3nc4ccccc4nc23)cc1 ?
pPAFAH FP inh: 36*; PME-1 inh: -10; PAFAH1B2 inh: -2; Fam108B inh: 4; PAFAH2 FP inh: 19; PAFAH1B3 FP inh: 7; pPAFAH confirm: 9
